The whole screen tested about 1,100 compounds, of which about 490 (45%) were called active. Inconclusive results (about 33%) are left out. The set was probably picked from earlier hits. The full list was thinned out, with actives kept by preference. A number with no mark means an inactive call. The call rests on the fitted dose curve.
Potency means the concentration at half of the fitted maximal effect.

Chain of ATP-dependent 6-phosphofructokinase (Trypanosoma brucei brucei) (O15648 whole entry, looked up): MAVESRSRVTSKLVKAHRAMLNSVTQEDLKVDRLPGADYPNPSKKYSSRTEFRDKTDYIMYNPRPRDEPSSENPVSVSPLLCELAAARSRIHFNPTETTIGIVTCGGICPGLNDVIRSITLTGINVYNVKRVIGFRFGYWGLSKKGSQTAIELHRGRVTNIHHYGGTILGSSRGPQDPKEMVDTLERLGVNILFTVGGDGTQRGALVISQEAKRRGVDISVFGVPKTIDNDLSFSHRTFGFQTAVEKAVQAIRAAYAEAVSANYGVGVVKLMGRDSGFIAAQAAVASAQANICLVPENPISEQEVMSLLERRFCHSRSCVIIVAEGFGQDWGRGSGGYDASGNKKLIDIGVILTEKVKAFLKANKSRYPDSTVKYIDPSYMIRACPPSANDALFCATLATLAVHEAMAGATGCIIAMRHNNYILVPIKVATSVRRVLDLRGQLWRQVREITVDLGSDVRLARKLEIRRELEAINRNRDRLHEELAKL

This assay concerns the target ATP-dependent 6-phosphofructokinase (Trypanosoma brucei brucei) (UniProt O15648). Briefly: Tb PFK orthogonal confirmatory assay using ATP depletion (Kinase-Glo Plus) as an alternative measure of Tb PFK activity: Hit Validation. Further: nearly all actives have a fitted effect of over 60% in size. Conditions: Tb PFK enzyme, Kinase-Glo Plus luminescence; series mostly up to 57.5 µM; inhibition: at the top concentration. From the text:
Various species of the protozoan family Trypanosomatidae are responsible for a range of serious human diseases in tropical and subtropical areas of the world. […] Many of the disorders caused by trypanosomatids are fatal if left untreated, but most currently used drugs are inefficient and toxic.
Oxidative metabolism involving the mitochondrial tricarboxylic acid cycle and oxidative phosphorylation are repressed in these parasites, and recent RNA interference (RNAi) experiments have shown that even partial depletion of certain individual glycolytic enzymes can lead to the death of cultured parasites. One such glycolytic enzyme, phosphofructokinase (PFK), catalyzes the formation of fructose-1,6-bisphosphate (F1,6BP) and ADP from fructose-6-phosphate (F6P) and ATP, and in many metabolic circumstances makes an important contribution to the control of flux through the glycolytic pathway. As a specific glycolytic target, PFK is particularly attractive as it catalyzes the first irreversible step in glycolysis, and structural and kinetic studies have shown very substantial and essential differences from corresponding host enzymes, allowing for the discovery of parasite-selective inhibitors.
The primary qHTS data of T. brucei PFK and ADP-Glo confirmatory data are available in PubChem (AIDs: 485367 and 485368). A luminescent secondary assay was also performed that used luciferase-based nucleotide detection (Kinase-Glo Plus, Promega) similar to the qHTS, but which used ATP (rather than ADP) concentration as an alternate measure of T. brucei PFK activity. The assay measures substrate depletion (ATP) rather than product formation (ADP), coupled to an identical manner of luciferase-based signal detection. As such, compounds which truly act on T. brucei PFK produce a change in signal in the opposite direction of the primary qHTS assay, while compounds which affect the final luciferase reaction produce signal changes in identical directions. Compounds were screened as a concentration-titration series that ranged from 57uM to 0.7nM.
1. Verlinde, C.L., et al., Glycolysis as a target for the design of new anti-trypanosome drugs. Drug Resist Updat, 2001. 4(1): p. 50-65.
2. Albert, M.A., et al., Experimental and in silico analyses of glycolytic flux control in bloodstream form Trypanosoma brucei. J Biol Chem, 2005. 280(31): p. 28306-15.
3. […] J Mol Biol, 2009. 385(5): p. 1519-33.
NIH Molecular Libraries Probe Production Network [MLPCN]
NIH Chemical Genomics Center [NCGC]
PI Name: Dr. Malcolm Walkinshaw
Substrate buffer was dispensed into white, solid 1536-well plates at 3ul/well in 0.1M triethanolamine (TEA) buffer, pH 8.0, containing final concentrations of 5 mM MgCl2, 0.01% Tween20, 0.5 mM fructose-6-phosphate (F6P) and 0.1mM ATP. Then, 23nl of compounds or DMSO were delivered to each well using a pin tool. One ul T. brucei PFK (0.1M TEA, 0.01% Tween20, 0.1% bovine serum albumin (BSA) and 1.25nM PFK, final concentrations) was then dispensed, and plates were incubated at room temperature for 45 min. The luminescent detection reagent, Kinase-Glo Plus (Promega), was then added at 2ul/well and incubated for ten minutes at room temperature. The plates were measured on a ViewLux plate reader for luminescent signal using a clear filter with a one second exposure. The %Activity was determined from the corrected luminescence values. As no specific T. brucei PFK inhibitors have been identified in the literature, 1x (1.25nM) and 0x PFK enzyme controls (untreated) were included to normalize %Activity of identified inhibitors; 0x enzyme values corresponded to 100%Activity (full inhibition), while 1x PFK enzyme values were used to normalize 0% Activity (no inhibition). The Kinase-Glo Plus protocol varies from the primary screen in that it measures ATP, rather than ADP, concentration, and thus provides a measure of substrate depletion, rather than of product formation.
[…]
On the technique in general: In Kinase-Glo more light means more ATP remaining.
`C/C=C\C=C\C(=O)N1CC2(CC(c3cccc(NC(=O)/C(C)=C\C)c3)=NO2)C[C@H]1C(N)=O` (stereo partly specified): the Potency is 9.53 µM (active).

As usually defined, the inhibition is the drop in the measured response relative to a control, in per cent. As to `N/C(=N\OC(=O)Nc1ccc(Cl)c(Cl)c1)c1ncc(C(F)(F)F)cc1Cl`, the Potency is 26.9 µM (active).

As for `Cn1ccc(=Nc2ccc(NC(=O)c3ccc(N=c4ccn(C)c5ccc([N+](=O)[O-])cc45)cc3)cc2)cc1`, the “inhibition” value was -28.5%.

As to `Cn1sc(=O)c2cc(S(=O)(=O)NC3CC3)ccc21`, the Potency is 7.57 µM (active).

`O=C(Cc1ccc([N+](=O)[O-])cc1)N/N=C/c1ccco1`: the Potency is 19 µM (active).

For the compound `CCOc1cccc(/C=N/N2C(=O)CSC2=S)c1O`, the Potency is 30.1 µM (active).

Take `N#Cc1cccc(CSc2ncnc(N)n2)c1`: the Potency was 13.5 µM (active).

As for `COc1ccc(N/C=C(\C2OC(=O)c3ccccc32)[N+](=O)[O-])cc1` (stereo unspecified), the “inhibition” value is 4.35%.

For `Nc1nc(SCc2ccc([N+](=O)[O-])cc2)c2ncn(C3OC(CO)C(O)C3O)c2n1` (stereo unspecified), the Potency was 23.9 µM (active).

With `O=c1[nH]c2ccccc2n2c(-c3ccccc3)nnc12`, the Potency was 6.01 µM (active).

Turning to `Cc1ccc(-c2nn(-c3ccccc3)cc2/C=C2\SC(=S)N(CCCCCC(=O)O)C2=O)o1`, the Potency is 9.53 µM (active).

Turning to `Cc1nc(N)nc(SCc2ccc([N+](=O)[O-])cc2)c1N`, the Potency was 10.7 µM (active).

As to `COC(=O)c1[nH]c2ccccc2c1NC(=O)CN1CCCc2ccccc21`, the “inhibition” value was -26.9%.

Take `C=CC1=C(C(=O)O)N2C(=O)[C@@H](NC(=O)/C(=N\OCC(=O)O)c3csc(N)n3)[C@H]2SC1`: the Potency was 2.69 µM (active).

For the compound `COC(=O)CC(=O)N1CCN(c2ccc(Cl)c(Cl)c2)CC1`, the Potency was 23.9 µM (active).

For the compound `CC(C)(C)c1nnc(NC(=O)C2c3ccccc3Oc3ccccc32)s1`, the Potency is 19 µM (active).

Turning to `O=[N+]([O-])/C=C/c1ccc2c(ccn2Cc2ccccc2)c1`, the Potency is 10.7 µM (active).

With `Cc1c(C)c2ccc(OCC(=O)N3CCN(c4cccc(Cl)c4)CC3)cc2oc1=O`, the Potency is 4.78 µM (active).

With `CCc1ccc(NC(=O)C(=O)NNC(=O)c2cccs2)cc1`, the “inhibition” value was -33.3%.

On to `O=c1[nH]c(=S)[nH]c2[nH]c(=S)[nH]c12`, for which the Potency was 1.35 µM (active).

`CCn1nc(C(=O)NNS(=O)(=O)c2cc(/C=C/C(=O)O)cc(OC)c2OC)c2ccccc2c1=O`: the “inhibition” value is 8.28%.

As for `OCCN1CCN(C(=S)c2ccc(-c3ccccc3)cc2)CC1`, the Potency is 9.53 µM (active).

Consider `FC(F)(F)C1CCCN(c2nsc3ccccc23)C1` (stereo unspecified), for which the Potency is 2.69 µM (active).

`O=C1CSC(=S)N1/N=C/c1ccc(O)c([N+](=O)[O-])c1`: the “inhibition” value was -23.4%.

Turning to `O=[N+]([O-])c1c(NCCO)cc(Sc2nc3ccccc3s2)c2nonc12`, the Potency is 0.601 µM (active).

As for `Cc1ccc(NC(=O)c2cc(-c3ccc(C)o3)nc3ccccc23)nc1`, the Potency was 6.75 µM (active).

For `O=C1CSC(=S)N1c1ccc(Cl)c(Cl)c1`, the “inhibition” value was 16.2%.

With `Cc1cccc(-n2c(N)c(C(=O)N3CCN(C)CC3)sc2=S)c1`, the Potency was 6.01 µM (active).

Consider `Cc1nn(Cc2ccc(Cl)c(Cl)c2)c(C)c1NC(=O)c1cc(C2CC2)on1`, for which the Potency was 5.36 µM (active).

Regarding `O=c1ccnc(Nc2ccc(Cl)cc2)[nH]1`, the Potency was 21.3 µM (active).

In the case of `Cc1ccc(C)c(-c2nnc(NC(=O)CS(=O)(=O)c3ccccc3)o2)c1`, the “inhibition” value is -22.9%.

For `O=C(NCc1ccc(Cl)c(Cl)c1)c1cccnc1`, the Potency is 13.5 µM (active).

On to `OC(CNCc1ccc(Cl)c(Cl)c1)c1ccccc1` (stereo unspecified), for which the Potency was 21.3 µM (active).

In the case of `Cn1nnnc1NCc1ccc(Cl)c(Cl)c1`, the Potency was 10.7 µM (active).

Regarding `C=C(C)C(=O)Nc1cccc(C2=NOC3(C2)C[C@H](C(N)=O)N(C(=O)C(c2ccccc2)c2ccccc2)C3)c1` (stereo partly specified), the Potency was 1.51 µM (active).

As to `O=C(CSc1nc(O)c(Cc2ccccc2)c(=O)[nH]1)Nc1nc2c(s1)CCCC2`, the Potency was 6.75 µM (active).

These data come from PubChem BioAssay AID504636 (National Center for Advancing Translational Sciences (NCATS), 2011).
